Mdm2-MdmX inh: inhibitors of human Mdm2/MdmX interaction | O15151+Q00987 | AID 485346 | inhibition, % at 8 µM | actives 3% (n = 330,000) | SaOS-2 split-luciferase Mdm2/MdmX complementation, luminescence;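 active = inhibition of at least 50% at 8 µM in the primary screen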
Target sequence (O15151 whole entry, looked up): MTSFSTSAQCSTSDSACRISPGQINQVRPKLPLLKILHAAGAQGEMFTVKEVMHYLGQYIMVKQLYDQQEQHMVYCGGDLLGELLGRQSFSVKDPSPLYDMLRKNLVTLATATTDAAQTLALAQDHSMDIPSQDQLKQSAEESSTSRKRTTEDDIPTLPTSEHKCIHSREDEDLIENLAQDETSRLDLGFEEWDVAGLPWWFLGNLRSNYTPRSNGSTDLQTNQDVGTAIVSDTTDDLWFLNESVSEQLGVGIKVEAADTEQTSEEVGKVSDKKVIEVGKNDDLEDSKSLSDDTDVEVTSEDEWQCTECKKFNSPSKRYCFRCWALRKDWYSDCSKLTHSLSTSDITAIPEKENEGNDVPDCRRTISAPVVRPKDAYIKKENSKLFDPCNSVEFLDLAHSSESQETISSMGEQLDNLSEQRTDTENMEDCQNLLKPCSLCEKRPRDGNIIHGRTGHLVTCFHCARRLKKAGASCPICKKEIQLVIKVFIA
Target sequence (Q00987 whole entry, looked up): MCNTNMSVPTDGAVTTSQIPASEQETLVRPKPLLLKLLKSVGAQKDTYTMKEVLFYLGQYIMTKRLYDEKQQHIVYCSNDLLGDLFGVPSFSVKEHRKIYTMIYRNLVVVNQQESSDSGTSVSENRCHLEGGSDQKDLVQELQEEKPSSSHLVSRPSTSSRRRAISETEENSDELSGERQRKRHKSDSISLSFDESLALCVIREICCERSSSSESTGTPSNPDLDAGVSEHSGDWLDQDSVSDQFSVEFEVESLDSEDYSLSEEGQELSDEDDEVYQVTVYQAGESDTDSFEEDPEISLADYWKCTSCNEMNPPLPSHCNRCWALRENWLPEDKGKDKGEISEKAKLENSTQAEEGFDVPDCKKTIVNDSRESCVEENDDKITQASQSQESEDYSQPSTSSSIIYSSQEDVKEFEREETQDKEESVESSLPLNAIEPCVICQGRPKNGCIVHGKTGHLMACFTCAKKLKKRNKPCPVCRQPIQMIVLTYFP
Gli-Sufu block: blocks Gli-Sufu signaling in a luciferase reporter | actives 0.74% (n = 340,000) | inhibition, % at 5 µM | AID 588413 | Sufu-KO-LIGHT fibroblasts, Gli luciferase reporter luminescence;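 active = inhibition above about 55%, limit read from the data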;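 also: 0% = DMSO-treated cells and 100% = wells with medium but no cells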
Beta apoptosis: blocks beta cell apoptosis. INS-1E cytokine-induced death, ATP luminescence, 48 h; percent of positive-control rescue, neutral wells zero. protection from apoptosis, % (test concentration not listed). actives 0.8% (n = 300,000). AID 435005;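 active = Every replicate reaches about 75%, or at least half do and their mean reaches it too, limit read from the data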;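 also: 0% = cytokine-treated negative control wells and 100% = positive control rescue; higher means more ATP so stronger rescue from cytokine killing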
CSC inhib: blocks cancer stem cells. inhibition, % at 7.5 µM. actives 1.1% (n = 300,000). cancer stem cell-like cells viability, luminescence. AID 2717; in the data active = inhibition above about 75%; tested in HMLE shEcad cells
MPTP block: blocks calcium-induced mitochondrial swelling; actives 1.4% (n = 360,000); AID 602449; isolated mouse mitochondria, Ca2+ swelling absorbance, 30 min; inhibition, % at 10 µM;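 active = inhibition of 50% or more, scaled per plate between neutral and stimulator controls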;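 also: 0% = DMSO wells given calcium and 100% = 1 mM EGTA wells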
NR3A LBD binder: modulates the human NR3A ligand-binding domain | NR3A LBD differential scanning fluorimetry, Tm shift; 0% = protein alone, 100% = glycine-bound protein | actives 2.5% (n = 340,000) | Tm shift relative to glycine control, % at 25 µM | AID 1259313;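 active = melting temperature shift of at least 10% of the positive control shift, at one fixed dose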
Mdm2-MdmX conf: confirmation of human Mdm2/MdmX interaction inhibitors; shares compounds with Mdm2-MdmX inh; Mdm2-MdmX binding, luminescent assay; inhibition, % at 8 µM; actives 55% (n = 10,000); AID 489028; in the data active = inhibition above about 40%
Full FLuc ctr: inhibits full-length luciferase, flagging false Mdm2/MdmX hits; shares compounds with Mdm2-MdmX inh; SaOS-2 full-length luciferase counterscreen, luminescence; inhibition, % at 8 µM; actives 77% (n = 6,200);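 active = mean inhibition at 8 µM reaching about 37%, which flags the compound as non-specific, limit read from the data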;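 also: p53-null SaOS-2 cells with luciferase driven by a doxycycline-inducible promoter; compound on cells about two nights before reading with doxycycline added after day one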
Starred values were filed as active, the others as inactive; ? = inconclusive; nt = no result given. Shown are actives, neighbours in structure and some others; about 6.6% of the full set was active somewhere.

SMILES	Mdm2-MdmX inh	Gli-Sufu block	Beta apoptosis	CSC inhib	MPTP block	NR3A LBD binder	Mdm2-MdmX conf	Full FLuc ctr
Cc1onc(-c2ccccc2Cl)c1C(=O)Nc1cccc2cccnc12	64*	-3	7	53	23	0	17	nt
COc1ccc(OC)c(NC(=O)CN(Cc2ccc(F)cc2)C2CCCCC2)c1	52*	23	100*	23	2	2	23	nt
O=C(N/N=C/c1cccc(C(F)(F)F)c1)C1CCN(c2ncc(C(F)(F)F)cc2Cl)CC1	64*	9	nt	4	19	1	-2	nt
O=C(Nc1nc(-c2ccccn2)cs1)c1ccc([N+](=O)[O-])o1	77*	4	90*	47	0	-5	68*	37*
CCCCN(C)CCCNC(=O)c1cn(CC)c2ccc(S(=O)(=O)N3CCc4ccccc4C3)cc2c1=O	54*	45	-1	nt	-4	-2	24	nt
CC[C@]12c3[nH]c4ccc(OC)cc4c3CCN1C(=O)C(CC(=O)NCC13CC4CC(CC(C4)C1)C3)C[C@@H]2C(=O)N1CCN(C(=O)C2CC2)CC1 (stereo not given in full)	45	-1	nt	nt	1	-1	nt	nt
Cc1cccc(/C(N)=N/OC(=O)c2ccncc2)c1	-105	17	0	7	2	1	nt	nt
N#Cc1cccc(-c2csc(C(O)c3ccc(F)cc3)n2)c1 (stereo not given)	nt	nt	nt	nt	0	nt	nt	nt
CCOc1cc(CNc2ccc3c(c2)OCCO3)cc(Br)c1OCC	73*	3	17	54	2	5	70*	62*
COc1ccc(/C=N/Nc2nonc2N)cc1OC	51*	1	3	1	1	-8	8	nt
CC(OC(=O)/C=C/c1ccc2ccccc2n1)C(=O)Nc1ccc(S(N)(=O)=O)cc1 (stereo not given)	72*	4	-12	27	1	-3	49*	66*
O=c1cc(-c2cccc(F)c2)[nH]c2ccccc12	52*	22	17	47	0	1	75*	78*
CCc1cc(C(=O)Nc2nc(-c3ccccn3)cs2)sc1C	52*	nt	60	20	2	0	56*	51*
CCOC(=O)CS(=O)(=O)c1nc(-c2ccccc2)cc(C(F)(F)F)n1	101*	-4	96*	99*	-4	5	98*	0
NC(=O)CC(NC(=O)Cc1ccc(Br)cc1)c1ccc(NCc2cc(F)ccc2F)c([N+](=O)[O-])c1 (stereo not given)	55*	10	3	?	-2	-4	-10	nt
O=C(CN1C(=O)/C(=C/c2c(F)cccc2Cl)Oc2ccccc21)NCc1ccco1	64*	nt	10	43	nt	nt	49*	102*
CC1SC(C)C(=O)N(CC(=O)NCc2ccc(F)cc2)C1=O (stereo not given)	0	-8	-5	-7	0	2	nt	nt
N#Cc1ccc(NC(=O)Cn2cnc([N+](=O)[O-])c2)cc1	-24	-1	-2	-16	1	1	nt	nt
Nc1ccccc1-c1nnc2n1CCCCC2	-35	-39	1	0	1	-2	nt	nt
C=CC(=O)N1c2ccccc2Sc2ccc(NC(=O)OCC)cc21	87*	6	-25	32	-2	-1	41*	35
CCN(CC)CCCNC(=O)c1oc2ccc(S(=O)(=O)N3CC(C)CC(C)C3)cc2c1C (stereo not given)	46	-10	-13	1	-1	-3	nt	nt
Cc1oc2cc(OCc3cnn(-c4ccccc4)c3)ccc2c(=O)c1Oc1ccccc1F	20	25	-2	-11	6	1	nt	nt
COc1ccc(Nc2nc(-c3cccnc3)cs2)c(OC)c1	-25	-43	nt	nt	0	-15	nt	nt
CCCNc1nc2c(c(=O)[nH]c(=O)n2C)n1Cc1cccc(Br)c1	66*	11	-3	16	0	-4	35	nt
Cc1cc2c(cc1C)-c1c(ssc1=Nc1ccc(S(N)(=O)=O)cc1)C(C)(C)N2	62*	0	28	-2	0	5	40*	44*
SMILES	Mdm2-MdmX inh	Gli-Sufu block	Beta apoptosis	CSC inhib	MPTP block	NR3A LBD binder	Mdm2-MdmX conf	Full FLuc ctr
COc1ccc(NC(=O)c2cc(-c3sc(NC(=O)c4ccccc4)nc3C)n(CCO)n2)cc1	nt	nt	nt	nt	0	nt	nt	nt
Cc1ccc(CN2C(=O)c3ccccc3Sc3ccc(C(=O)NCCN4CCOCC4)cc32)cc1	52*	nt	0	54	-1	-5	54*	69*
CC(C)C[C@H](NC(=O)c1[nH]cnc1C(=O)Nc1ccc(CNC(=O)OC(C)(C)C)cc1)C(=O)OC(C)(C)C	53*	-3	24	28	-1	-9	-9	nt
Cc1ccc(C(C)C)c(OCc2nn(CC(=O)c3ccc(Cl)cc3)c3[n+]2CCCCC3)c1	97*	30	136*	?	38	0	74*	25
COc1ccc(/C=C/C(=O)OCC(=O)Nc2cc3oc4ccccc4c3cc2OC)cc1	82*	nt	1	-5	nt	nt	-17	nt
COc1ccc(NC(=O)[C@H](Cc2c[nH]c3ccccc23)NC(=O)[C@@H]2Cc3ccccc3CN2)cc1	92*	-2	nt	-3	1	-2	73*	39*
O=C(CCCN1C(=O)/C(=C/c2ccccc2Cl)SC1=S)N1CCCC1	76*	-4	-42	14	-3	4	31	nt
O=c1[nH]c2ccc(NC(=S)Nc3ccccc3)cc2[nH]1	-2	-12	-3	-10	-1	-1	nt	nt
O=C(NCc1ccncc1)C(=O)N/N=C/c1ccc(OCc2ccccc2)cc1	4	4	-2	1	3	1	nt	nt
Cc1cc(C)c2cc(C#N)c(SCC(=O)Nc3ccc4c(c3)OCO4)nc2c1	80*	4	6	5	8	0	5	nt
Cc1cc(C)c(OCC(=O)OCCNC(=O)c2cccnc2)c(C)c1	16	-4	0	-1	1	2	nt	nt
Cn1cc(-c2csc(C(O)c3ccccc3)n2)cn1 (stereo not given)	nt	nt	nt	nt	-1	nt	nt	nt
CN1CCN(c2ccc(NC(=O)c3ccc([N+](=O)[O-])o3)cc2Cl)CC1	64*	-18	-8	-8	-1	-2	50*	19
Cc1cc(Nc2nc3ccccc3nc2Cl)n(-c2ccc([N+](=O)[O-])cc2)n1	96*	35	77*	34	38	-3	49*	51*
CCCC(=O)Nc1cc(C(=O)O)ccc1Sc1ccccc1	23	2	3	-5	1	-2	nt	nt
COc1ccc(CNS(=O)(=O)c2ccc(F)c(C(=O)Nc3ccc(OC)cc3)c2)cc1	12	6	-3	-8	0	-23	nt	nt
Cc1ccc(OCC(=O)N2CC(C)CC(C)C2)c([N+](=O)[O-])n1 (stereo not given)	-2	1	2	16	-1	-2	nt	nt
NC(=O)c1sc2nc3c(c(-c4cccs4)c2c1N)CCCCC3	85*	-18	-32	-7	0	-1	88*	53*

From PubChem BioAssay
